aSyn UTR act: Activators working through SNCA 5'UTR binding (MLPCN) | alpha-synuclein 5'UTR reporter, activators screen | activity score, % (tested at 7.5 µM), hits read low | 7.1% of 300,000 active | AID 1814; in the data active = activity score below about -60%
Hits are given with their value; n = inactive. A selection follows.

SMILES	aSyn UTR act
O=C(/C=C/c1ccccc1)Nc1ccc(Cl)cn1	-95
Cc1ccc(NC(=O)C(=O)N2CCCC2)cc1Cl	-107
COc1ccc2c(CC(=O)N3CCc4ccccc43)coc2c1	-105
C(=N\Nc1nc2ccccc2[nH]1)/c1ccncc1	-147
Cc1ccc(NC(=O)Nc2ccc3c(c2)nc(C)n3C)cc1C	-127
O=C(/C=C/c1ccc2ccccc2n1)c1cc(Cl)ccc1O	-69
O=C(NNC(=S)Nc1cccc2ccccc12)c1cccc(Br)c1	-79
O=C(COc1ccc(/C=N/NC(=O)c2cc3ccccc3o2)cc1Cl)Nc1ccccc1	n
COc1ccc2nc(Nc3nc(CSc4nc5ccccc5[nH]4)cc(=O)[nH]3)nc(C)c2c1	n
Clc1nnc(N/N=C/c2ccccc2)c2ccccc12	-267.6
O=C1CCC(=O)N1c1ccc(-c2nc3ccccc3s2)cc1	-120
CN(C)c1ccc(C(=O)/C=C/c2ccco2)cc1	-226
O=C(OCn1ncc(Br)c(Br)c1=O)c1c(F)cccc1F	n
Clc1ccc(-c2nsc(N3CCOCC3)n2)c(Cl)c1	-125.7
O=C(CSc1ncccc1-c1nc2ccccc2[nH]1)Nc1ccc2c(c1)OCCO2	-71
COC(=O)c1ccc(Cn2nc(C)cc2C)cc1	-70.9
Cc1ccc(NC(=O)Nc2ccc3c(c2)C(=O)OC3)cc1Cl	-83
O=C(/C=C/c1c[nH]c2ccccc12)c1ccccc1	-330
Cc1nc2cc(NC(=O)c3ccc(Br)s3)ccc2s1	-83
CCOC(=O)Cc1ccc2sc(-c3ccccc3)nc2c1	-82
O=C(Nc1ccc2c(c1)Cc1ccccc1-2)c1ccc(Br)o1	-94
CCN(CC)CCNC(=O)c1ccc2c(c1NCCO)C(=O)c1ccccc1C2=O	n
O=C(NC(=S)Nc1ccccc1)c1ccc(-c2ccccc2)cc1	-102
O=C(NCCc1ccccc1)C(=O)NC1CCCCC1	-105
Cc1ccc(OCC(=O)N2CCOCC2)cc1C	-68.0
SMILES	aSyn UTR act
COc1cccc(NC(=O)Nc2nc(SC(C)(C)C)ns2)c1	-130.1
Cc1ccc(/C=C2\SC(=S)N(CCCC(=O)Nc3ccccn3)C2=O)cc1	n
CC(=O)Nc1ccc(S(=O)(=O)N(Cc2cccnc2)Cc2cc3ccc(C)cc3[nH]c2=O)cc1	n
O=C(Nc1nccs1)c1ccc(Br)cc1	-160.8
Cc1cccc(N2CCN(C(=O)CN3C(=O)C4CC=CCC4C3=O)CC2)c1C (stereo not drawn)	-113
Cc1cccc2sc(NC(=O)c3ccc(OCC4CCCO4)cc3)nc12 (stereo not drawn)	-144
O=C1Nc2ccccc2S/C1=C/c1cccs1	-67.7
CCc1nnc(NC(=O)CSc2nc3c(cc2C#N)CCC3)s1	-159
O=C(Nc1ccc(C(F)(F)F)cn1)Nc1cccs1	-75.9
CCOC(=O)c1ccc2c(c1)NCc1cccc(OC)c1O2	-129
CCCCSc1nc(C)cc(SCC(=O)N/N=C/c2cccc(OC)c2O)n1	n
CCc1cc2c(=O)c(-c3nc(C)cs3)coc2cc1O	-145
CCOC(=O)c1sc(NC(=O)c2ccc(OC)cc2)nc1C	-109
COc1ccccc1C(=O)NC(=O)Nc1cccc(Cl)c1	-128.7
CCn1c(COc2ccc(C)cc2)nc2ccccc21	-126
OC(COc1ccc(-c2ccccc2)cc1)CN1CCOCC1 (stereo not drawn)	-73
Fc1ccc(N/N=C/c2ccc(N3CCOCC3)cc2)c(F)c1	-207.5
Fc1cccc2sc(Nc3nc4cc5c(cc4s3)OCO5)nc12	-222
CCOC(=O)C1CCN(C(=O)c2cc(COc3ccc(F)cc3F)on2)CC1	-144
COc1ccc(OC(=O)c2ccc(Cl)cc2)c(C(C)=O)c1	-78
O=C(Nc1ccc(Cl)cc1)c1ccco1	-131
CC(=O)c1ccc(NC(=O)c2cnn3ccccc23)cc1	n
O=C(c1cccs1)N1CCN(c2nc3ccccc3s2)CC1	-66
COc1ccc2nc(NC(=O)CN3CCOCC3)sc2c1	-63
Nc1c(C(=O)NCCc2ccccc2)nnn1Cc1ccccc1	-75
SMILES	aSyn UTR act
COc1ccccc1OCc1csc(NC(=O)c2ccco2)n1	-108
CCOc1ccc(NC(=O)Nc2cccs2)cc1	-161
CN1CCN(c2ccc(NC(=O)CSc3ccccc3)cc2F)CC1	-107
Cc1cc(N2CCOCC2)nc2cc(O)ccc12	-136
CNc1sc(C(=O)c2cccs2)c(N)c1-c1nc2ccccc2s1	-157
Cc1ccc(OC(=O)c2oc3ccc(F)cc3c2C)c(C)c1	-112
Cc1cc(C2=NNC(=NCCc3ccccc3)SC2)c(C)n1CC1CCCO1 (stereo not drawn)	-147
COC(=O)C1=C(C)NC(C)=C(C(=O)OCC(C)C)C1c1ccccc1[N+](=O)[O-] (stereo not drawn)	n
c1ccc(-c2ccc3sccc3n2)cc1	-173
CC(=O)Nc1cc(C)c2nc(NC(C)=O)sc2c1	-90
CCOC(=O)c1c(NC(=O)c2cc(C)oc2C)sc(C(=O)Nc2ccc(Cl)cc2)c1C	-102
CC(=O)Nc1nc(COc2ccc3ccccc3c2)cs1	-148
CCCOc1ccc(/C=N/Nc2ccc(C(=O)O)cc2)c(OCCC)c1	-109.0
CCC(=O)Nc1sc(C(=O)Nc2ccccc2F)c(C)c1C(=O)OC	-63.5
COc1ccc(/C(N)=N/OC(=O)C2CCCCC2)cc1OC	-86.3
Cc1ccccc1-c1cc(-c2ccccc2O)on1	-216.4
CSc1ccc(/C=N/N2CCN(C)CC2)cc1	-95
COc1ccc(NC(=S)Nc2ccccn2)cc1	-168
CCOc1cccc(C(=O)Nc2cccc(C(C)=O)c2)c1	-151
Fc1ccc(NCc2cn3ccccc3n2)cc1	-174
O=C(N/N=C/C(Cl)=C\c1ccccc1)c1cccs1	-92
O=C(Nc1nnc(-c2ccccc2)s1)c1ccccc1F	-152
C/C=C/c1ccc(OCC(=O)OCc2csc(Nc3ccc(C)cc3)n2)c(OC)c1	-177
COc1ccc(C(=O)Nc2cc(OC)nc(OC)n2)cc1	-125
CCN1CCN(C(=O)/C=C/c2c(F)cccc2Cl)CC1	-90
SMILES	aSyn UTR act
O=C(c1ccc2ccccc2c1)N1CCN(Cc2ccccc2)CC1	-85
O=c1c2c3c(sc2nc2n1CCCCC2)CCCC3	-124
CCCCn1cnc2c(sc3nc4c(cc32)CSC(C)(C)C4)c1=O	-104
COc1cc2c(cc1NC(=O)c1ccc3c(c1)OCO3)oc1ccccc12	-285.2
O=C(NCCn1cc(SCc2ccccc2F)c2ccccc21)c1c(F)cccc1F	-62
N/C(=N\OC(=O)c1cccnc1)c1ccccc1Cl	-68.9
Cc1cc(NC(=O)CSc2nc3ccccc3cc2C#N)no1	-158.2
COc1cc([C@@H]2c3cc4c(cc3[C@H](O)[C@H]3COC(=O)[C@H]23)OCO4)cc(OC)c1OC	n
O=c1c2ccccc2[nH]c(=S)n1CCc1ccccc1	-123
COc1ccc2nc(SCC(=O)N3CCCCC3)c(C#N)cc2c1	-107.1
CC(C)(C)c1ccc(C(=O)Nc2ccc(CC(=O)O)cc2)o1	n
O=C1CCCC/C1=C\Nc1ccc(Cl)cn1	-116
NS(=O)(=O)c1ccc2nc(NC(=O)c3ccc(Br)o3)sc2c1	-141
Cc1ccc(C(=O)NC(=S)Nc2cccnc2Cl)cc1	-138
Cc1cc(C(=O)Nc2ccc(N3CCCC3)c(Cl)c2)ccc1[N+](=O)[O-]	-62
CC(C)OC(=O)/C(C#N)=C/c1cn(Cc2ccccc2)c2ccccc12	n
CN(C(=O)c1ccc2c(c1)OCO2)C1CCCCC1	-82

Screens deposited in PubChem BioAssay by Broad Institute.
